High-throughput results deposited in PubChem BioAssay by National Center for Advancing Translational Sciences (NCATS).
KB-V1 MDR tox: kills drug-selected multidrug resistant KB-V1 cells | KB-V1 MDR cells viability, CellTiter-Glo, 72 h | AID 1347076 | 3.4% of 400,000 active | Potency, µM (titrated, usually from 46.1 µM), most hits filed as cytotoxic; also: nearly all actives have a fitted effect of over 60% in size
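KB-V1, DMEM (no phenol red) + 10% FBS; cpd pin-transferred, titration series; 72 h, 37 degrees C; CellTiter-Glo, luminescence. Data normalized, curve-fit.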
KB-3-1 cytotox: kills parental KB-3-1 adenocarcinoma cells. KB-3-1 viability, CellTiter-Glo ATP luminescence, 72 h. 1.4% of 400,000 active. Potency, µM (doses to about 46.1 µM), usual class: cytotoxic; also: nearly all actives have a fitted effect of over 60% in size
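Parental KB-3-1 viability, qHTS format: 72 h compound exposure, 37 °C; CellTiter-Glo; media-only wells and DMSO plates as controls; concentration-effect fits on corrected data.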
HT1080-NT tox: kills 2HG-producing HT-1080-NT fibrosarcoma cells; HT-1080-NT fibrosarcoma viability, CellTiter-Glo ATP luminescence, 48 h; Potency, µM (series often up to 46.1 µM), usual class: cytotoxic; 1.6% of 360,000 active; AID 686970;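 also: NT is the 2HG producing partner of a matched IDH1 knockdown line; nearly all actives have a fitted effect of over 55% in size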
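A 48-hour cytotoxicity screen used HT-1080-NT cells plated 2 hours before compound delivery. ATP-based CellTiter-Glo luminescence measured viability, normalized to DMSO and no-cell controls.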
MCF10A rereplic: inducers of DNA re-replication in MCF 10A breast cells | AID 624296 | MCF 10A DNA re-replication, Hoechst nuclear intensity, 48 h | Potency, µM (top dose mostly 46.1 µM), most hits filed as activators | 2.9% of 350,000 active; also: nearly all actives have a fitted effect of over 50% in size
SW480 rereplic: DNA re-replication induction in SW480 cells. SW480 DNA re-replication, Hoechst DNA content imaging, 48 h. Potency, µM (top dose mostly 46.1 µM), actives largely listed as activators. 1.8% of 340,000 active. AID 624297; also: nearly all actives have a fitted effect of over 55% in size
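SW480 cells exposed to compounds for 48 hr at 37 C, 5% CO2, then Hoechst-stained 40 min. Nuclear DNA content imaged by fluorescence scanning (405 nm excitation, 500-530 nm emission); re-replication scored as increased high-intensity nuclei.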
HT1080 IDH1KD tx: kills HT-1080 cells with IDH1 knockdown | 2% of 360,000 active | Potency, µM (series often up to 46.1 µM), most hits filed as cytotoxic | HT-1080 IDH1 knockdown viability, ATP luminescence, 48 h
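Cytotoxicity counter-line: IDH1KD HT-1080, 48 h, CellTiter-Glo. Curves classed by r2, magnitude and activity.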
Numbers stand for hits; ! = not active in a repeat; [ ] = dose if it differs, or a comment. Hits are enriched below; roughly 7.9% of the tested compounds scored in any of these assays. Calls follow the shape of the dose curve; as a rule, active = well fitted curve in the direction sought with a large enough effect; inconclusive = small, poorly fitted or top-dose-only effect, or another doubt; inactive = no such curve, though single readings can be large; an effect the other way counts as inactive or inconclusive.

Results for COC(=O)c1c(-c2ccc(OC)cc2)sc2ccc(N3CCOCC3)cc12 ?
KB-V1 MDR tox: inactive; KB-3-1 cytotox: 14.6µM; HT1080-NT tox: inactive; MCF10A rereplic: inactive; SW480 rereplic: inactive; HT1080 IDH1KD tx: inactive

How did Cc1ccc(S(=O)(=O)Cc2ccc(C(=O)N3CCN(c4cccc(C)c4C)CC3)o2)cc1 do in these assays?
KB-V1 MDR tox: 2.9µM!; KB-3-1 cytotox: inactive; HT1080-NT tox: inconclusive; MCF10A rereplic: inconclusive; SW480 rereplic: 2.6µM; HT1080 IDH1KD tx: 3.7µM

Results for Cc1oc(-c2ccc(C(=O)NCc3ccccc3Cl)cc2)nc1CN1CCc2ccccc21 ?
KB-V1 MDR tox: inconclusive; KB-3-1 cytotox: 5.8µM

What do the screens show for `Cc1cc(C)cc(C(=O)N2CCN(Cc3ccc4c(c3)OCO4)CC2)c1`?
KB-V1 MDR tox: inactive; KB-3-1 cytotox: inactive; HT1080-NT tox: inactive; MCF10A rereplic: inactive; SW480 rereplic: inconclusive; HT1080 IDH1KD tx: inactive

How did Cc1ccc(Cl)cc1-n1ncc2c(NC3CCCCCC3)ncnc21 do in these assays?
KB-V1 MDR tox: inconclusive; KB-3-1 cytotox: 21µM

How did COc1cccc(N2[C@@H](CC(C)=O)c3ccc(/C=C/C(C)=O)cc3S2(=O)=O)c1 do in these assays?
KB-V1 MDR tox: inconclusive; KB-3-1 cytotox: inconclusive; HT1080-NT tox: inactive; MCF10A rereplic: 21µM; SW480 rereplic: inactive; HT1080 IDH1KD tx: inconclusive

Results for COc1ccc(N(CC(=O)N/N=C/c2ccc(-c3ccc([N+](=O)[O-])cc3)o2)S(=O)(=O)c2ccc(C)cc2)cc1 ?
KB-V1 MDR tox: inactive; KB-3-1 cytotox: inactive; HT1080-NT tox: inactive; MCF10A rereplic: inconclusive; SW480 rereplic: 9.2µM; HT1080 IDH1KD tx: inactive

How did Cc1ccc(-c2cc(-c3ccc(C)o3)nc(N)c2C#N)cc1 do in these assays?
KB-V1 MDR tox: inactive; KB-3-1 cytotox: inactive; HT1080-NT tox: inactive; MCF10A rereplic: inconclusive; SW480 rereplic: 23µM; HT1080 IDH1KD tx: inactive

What do the screens show for `Cc1ccc2nc(Cl)c(/C=N/NC(=O)c3ccccc3O)cc2c1`?
KB-V1 MDR tox: inactive; KB-3-1 cytotox: inactive; HT1080-NT tox: inconclusive; MCF10A rereplic: inconclusive; SW480 rereplic: inactive; HT1080 IDH1KD tx: inconclusive

Results for C[C@@H]1CN([C@@H](C)CO)C(=O)c2cc(NC(=O)Nc3ccc(F)cc3)ccc2O[C@@H]1CN(C)Cc1ccc(Oc2ccccc2)cc1 ?
KB-V1 MDR tox: inconclusive; KB-3-1 cytotox: inactive; HT1080-NT tox: inconclusive; MCF10A rereplic: inactive; SW480 rereplic: inconclusive; HT1080 IDH1KD tx: 16.4µM

Results for C=CCN1C(=O)C2C3CC(=O)C(c4ccccc43)C2C1=O (stereo unspecified) ?
KB-V1 MDR tox: inactive; KB-3-1 cytotox: inactive; HT1080-NT tox: inactive; MCF10A rereplic: inactive; SW480 rereplic: 5.2µM; HT1080 IDH1KD tx: inactive

What do the screens show for `Cc1ccc(C(=O)N/N=C/c2cn(Cc3ccccc3)c3ccccc23)cn1`?
KB-V1 MDR tox: inconclusive; KB-3-1 cytotox: 16µM; HT1080-NT tox: inactive; MCF10A rereplic: inconclusive; SW480 rereplic: inconclusive; HT1080 IDH1KD tx: inactive

Results for COC(=O)C[C@H]1c2ccccc2S(=O)(=O)N1c1cccc(OC)c1 ?
KB-V1 MDR tox: inactive; KB-3-1 cytotox: inactive; HT1080-NT tox: inactive; MCF10A rereplic: inactive; SW480 rereplic: inactive; HT1080 IDH1KD tx: inactive

What do the screens show for `CCC(C)c1ccc(S(=O)(=O)Nc2cccnc2)cc1` (stereo unspecified)?
KB-V1 MDR tox: inactive; KB-3-1 cytotox: inactive; HT1080-NT tox: inactive; MCF10A rereplic: inactive; SW480 rereplic: inactive; HT1080 IDH1KD tx: inconclusive

Results for COc1cccc(-c2cc(C(F)(F)F)n3ncc(C(=O)O)c3n2)c1 ?
KB-V1 MDR tox: inactive; KB-3-1 cytotox: inactive; HT1080-NT tox: inactive; MCF10A rereplic: inactive; SW480 rereplic: inactive; HT1080 IDH1KD tx: inactive

Results for O=C(c1cccs1)N1N=C(c2ccccc2)CC1c1ccc(O)cc1 (stereo unspecified) ?
KB-V1 MDR tox: 13µM; KB-3-1 cytotox: inactive; HT1080-NT tox: inactive; MCF10A rereplic: inconclusive; SW480 rereplic: inactive; HT1080 IDH1KD tx: inactive

What do the screens show for `COCCCn1c(C(=O)NCCN2CCOCC2)cc2c(=O)n3ccccc3nc21`?
KB-V1 MDR tox: inactive; KB-3-1 cytotox: inactive; HT1080-NT tox: inactive; MCF10A rereplic: inactive; SW480 rereplic: inactive; HT1080 IDH1KD tx: inactive

Results for Cc1cccc(CS(=O)(=O)c2ncc(Cl)c(C(=O)Nc3nnc(C(C)C)s3)n2)c1 ?
KB-V1 MDR tox: 16.4µM; KB-3-1 cytotox: 16.4µM; HT1080-NT tox: 10.3µM; MCF10A rereplic: inconclusive; SW480 rereplic: inconclusive; HT1080 IDH1KD tx: 7.31µM

Results for O=C(NCc1ccccc1)c1ccc2c(=O)n(CC3CCCO3)c(=S)[nH]c2c1 (stereo unspecified) ?
KB-V1 MDR tox: inactive; KB-3-1 cytotox: inactive; HT1080-NT tox: inactive; MCF10A rereplic: inactive; SW480 rereplic: inactive; HT1080 IDH1KD tx: inactive

Results for CC(=O)N1CCN(S(=O)(=O)c2cccc(C(=O)NC3CCCC(C)C3C)c2)CC1 (stereo unspecified) ?
KB-V1 MDR tox: inactive; KB-3-1 cytotox: inactive; HT1080-NT tox: inactive; HT1080 IDH1KD tx: inactive

How did O=C1C(=O)c2cccnc2-c2ncccc21 do in these assays?
KB-V1 MDR tox: 18µM; KB-3-1 cytotox: 3.7µM; HT1080-NT tox: 1µM; HT1080 IDH1KD tx: 0.58µM

How did CN(C)CCNc1nc(-c2ccco2)c2c(c1C#N)CC(C)(C)OC2 do in these assays?
KB-V1 MDR tox: inactive; KB-3-1 cytotox: inactive; HT1080-NT tox: inactive; MCF10A rereplic: inactive; SW480 rereplic: inactive; HT1080 IDH1KD tx: inactive

Results for CN(C)C(=O)COc1ccccc1C(=O)OCC(=O)N(CCC#N)c1ccccc1 ?
KB-V1 MDR tox: inconclusive; KB-3-1 cytotox: inactive

Results for CCc1ccc(NC(=O)COC(=O)Cn2cnc3ccccc32)cc1 ?
KB-V1 MDR tox: inactive; KB-3-1 cytotox: inactive; HT1080-NT tox: inactive; MCF10A rereplic: inactive; SW480 rereplic: inactive; HT1080 IDH1KD tx: inactive

How did Cc1ccc(S(=O)(=O)CCC(O)c2ccc(Cl)cc2)cc1 (stereo unspecified) do in these assays?
KB-V1 MDR tox: inactive; KB-3-1 cytotox: inactive; HT1080-NT tox: inactive; MCF10A rereplic: inactive; SW480 rereplic: inactive; HT1080 IDH1KD tx: inactive

Results for CCCCn1c(N)c(C(=S)NC(=O)CC(C)(C)C)c(=O)n(C)c1=O ?
KB-V1 MDR tox: inconclusive; KB-3-1 cytotox: inconclusive; HT1080-NT tox: inconclusive; MCF10A rereplic: 21µM; SW480 rereplic: inactive; HT1080 IDH1KD tx: inconclusive
